Hits are enriched below; roughly 27% of the tested compounds scored in any of these assays.
CYP2C19 inh – inhibitors of human CYP2C19; 21% of 96,000 active; inhibition, % at 5 µM; CYP2C19 Supersomes, luciferin-H EGE luminescence, 30 min; P33261;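 active = CYP2C19 inhibition above a set limit at 5 µM in the primary screen, cut at about 50% in these data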
Target sequence (P33261 whole entry, looked up): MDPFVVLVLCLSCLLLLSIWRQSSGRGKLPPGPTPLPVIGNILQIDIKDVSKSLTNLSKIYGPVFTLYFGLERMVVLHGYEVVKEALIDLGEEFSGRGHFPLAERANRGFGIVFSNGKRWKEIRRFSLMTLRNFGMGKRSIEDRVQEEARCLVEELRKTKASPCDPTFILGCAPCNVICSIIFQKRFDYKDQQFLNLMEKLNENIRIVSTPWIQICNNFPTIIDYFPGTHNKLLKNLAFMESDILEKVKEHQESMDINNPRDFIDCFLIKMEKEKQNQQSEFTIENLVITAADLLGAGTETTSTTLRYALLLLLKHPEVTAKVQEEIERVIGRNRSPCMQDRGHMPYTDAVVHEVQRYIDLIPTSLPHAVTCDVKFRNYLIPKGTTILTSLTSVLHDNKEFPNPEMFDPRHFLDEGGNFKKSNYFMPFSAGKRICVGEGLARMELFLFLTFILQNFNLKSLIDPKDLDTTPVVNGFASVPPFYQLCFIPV
CYP2C9 inhib – blocks human cytochrome P450 2C9. P11712. CYP2C9 Supersomes, luciferin-H conversion, luminescence. inhibition, % at 5 µM. 20% of 96,000 active. AID 777;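 active = blocking of liver enzyme CYP2C9 beyond about 50% at 5 µM, limit read from the data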
CYP2C9 act – CYP2C9 (human) activation. AID 1024. 1.4% of 96,000 active. P11712. activation factor at 5 µM. recombinant CYP2C9, luciferin-H conversion, luminescence; stronger effect = higher value; factor 1 = untreated enzyme, 0 = blocked;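 active = activation factor of 2 or more for CYP2C9 at a 5 µM dose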
Cav32 inh – inhibitors of human Cav3.2 T-type calcium channel; Cav3.2-expressing cells, Fluo-4 calcium fluorescence FDSS; stronger effect = lower value; B-score at 10 µM; O95180; 4% of 100,000 active;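 active = single-dose well whose peak fluorescence ratio is a statistical outlier from its plate by either plate-standardised score or position-corrected B-score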
CYP2C19 act – increases human CYP2C19 enzyme activity. recombinant CYP2C19, luciferin-H EGE luminescence; stronger effect = higher value; 0 = fully inhibited enzyme, 1 = untreated enzyme. activation factor at 5 µM. 96,000 tested, under 10 active. AID 1025;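 active = activation factor of at least 2 at 5 µM in the primary screen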
Of the large screens only hits and unclear results are named; the others gave an inactive call.

COc1ccc(CC(C(=O)Nc2cccc(F)c2)c2nn[nH]n2)c(OC)c1 (stereo not drawn)	none
COc1ccc(C(=O)Nc2nnc(C(F)(F)F)s2)cc1	CYP2C9 inhib 75
O=C(CN(Cc1ccccc1)C(=O)c1cc2c(s1)CCC2)NCc1cccs1	CYP2C9 inhib 75, Cav32 inh -4.5
Cc1nn(-c2ccccc2)c(Cl)c1/C=C/C(=O)c1ccccc1	CYP2C19 inh 70.3, CYP2C9 inhib 65.8
CNC(=O)c1ccc(OCc2ccccc2)c(OC)c1	none
COC(=O)/C(C(C)=O)=C(\C=C\N(C)C)N(C)C	none
COc1ccc(-n2nc(C(=O)NCC(=O)NCC3CCCO3)c3ccccc3c2=O)cc1Cl (stereo not drawn)	CYP2C9 inhib 60.5
Cc1ccc(Nc2ncnc3c2oc2ccccc23)cc1	CYP2C19 inh 53 (no result: Cav32 inh)
O=C(C1CCN(S(=O)(=O)c2ccc(F)cc2)CC1)N1CCOCC1	none
CCn1c(Cc2ccccc2)nnc1SCC(=O)Nc1ccc(N)cc1	none
S=c1[nH]nc(-c2cc3ccccc3o2)n1Cc1ccccc1	none (no result: CYP2C19 inh, CYP2C9 inhib, CYP2C9 act, CYP2C19 act)
CCCC(=O)Nc1ccc(N2CCN(C(=O)c3cccs3)CC2)cc1	none
COc1ccccc1C(=O)Nc1ccc(S(=O)(=O)Nc2cc(C)on2)cc1	none
COc1ccc(NC(=O)CNS(=O)(=O)c2cccs2)cc1	CYP2C19 inh 53
CC(=O)N1CCCc2cc(S(=O)(=O)Nc3ccc4c(c3)OCO4)ccc21	CYP2C19 inh 99, CYP2C9 inhib 87
CCOC(=O)c1sc(N)nc1C(C)C	CYP2C19 inh 52
COc1ccc2c(c1)c(N=O)c(O)n2C	none
c1ccc(CCn2nnnc2CN2CCc3ccccc32)cc1	CYP2C19 inh 97.8, CYP2C9 inhib 86.3
Cc1cc2ncn(C(=O)N3CCCCC3)c2cc1C	CYP2C19 inh 82
COc1ccccc1CC(=O)Nc1ccc(-c2nnc(-c3ccco3)o2)cc1	none
Cc1cccc(C)c1NC(=O)N1CCC(N2CCCCC2)CC1	none
O=C(Nc1ccccc1)C1=C[C@@H](c2ccc3c(c2)OCO3)C[C@@H](OCCCCO)O1	none (no result: CYP2C19 inh, CYP2C9 inhib, CYP2C9 act, CYP2C19 act)
CC(C)(C)NC(=O)[C@H]1CC[C@H]2[C@@H]3CC[C@H]4NC(=O)C=C[C@]4(C)[C@H]3CC[C@]12C	none (no result: CYP2C19 inh, CYP2C9 inhib, CYP2C9 act, CYP2C19 act)
CC1CCc2c(sc(NC(=O)CN3CCN(C(=O)c4ccco4)CC3)c2C#N)C1 (stereo not drawn)	none
COc1ccc(N(CC(=O)NCc2ccccc2)S(=O)(=O)c2c(C)noc2C)cc1	CYP2C19 inh 91.4
COc1ccccc1NC(=O)C1CCCCN1S(=O)(=O)c1ccc(F)cc1 (stereo not drawn)	CYP2C9 act 2.7
CCN1CCCC1CNC(=O)c1c(O)c2c([nH]c1=O)CCCC2 (stereo not drawn)	none
C#CCOCCOCCOCCNc1nc(N2CCOCC2)nc(N2CCN(C(=O)Cn3cc(CC(C)O)nn3)CC2)n1 (stereo not drawn)	none (no result: CYP2C19 inh, CYP2C9 inhib, CYP2C9 act, CYP2C19 act)
NC(=O)CNC(=O)[C@@H]1CC2(CC(c3ccc(Cl)cc3)=NO2)CN1C(=O)c1ccc(Br)cc1 (stereo partly drawn)	none
CC(=O)N(CCN(C(C)=O)c1ccccc1)c1ccccc1	CYP2C19 inh 73
Cc1ccc(Nc2c(-c3ccc(C)o3)nc3cnccn23)cc1	CYP2C19 inh 57
Cc1cccc(N2CCN(C(=O)Cn3nc(Cc4ccncc4)c4ccccc4c3=O)CC2)c1C	none (no result: CYP2C19 inh, CYP2C9 inhib, CYP2C9 act, CYP2C19 act)
CCOc1cc(/C=N/NC(=O)Cn2nc([N+](=O)[O-])cc2C)cc(Br)c1OCc1ccccc1C	CYP2C9 inhib 69.9
COCCn1nnnc1C(c1ccccc1OC)N1CCc2ccccc2C1 (stereo not drawn)	none (no result: CYP2C19 inh, CYP2C9 inhib, CYP2C9 act, CYP2C19 act)
CN(C)c1nc(N2CCN(c3ccc(F)cc3)CC2)c(C#N)c(=O)o1	CYP2C19 inh 82, CYP2C9 act 2.2 (no result: Cav32 inh)
CC(NC(=O)C(NC(=O)C1CCCN1C(=O)OC(C)(C)C)C(C)C)C(N)=O (stereo not drawn)	none (no result: CYP2C19 inh, CYP2C9 inhib, CYP2C9 act, CYP2C19 act)
CCOC(=O)C1CCCN(S(=O)(=O)c2cc(OCC(N)=O)c(C)cc2Cl)C1 (stereo not drawn)	CYP2C19 inh 91
O=C(CSc1nc2ccccc2n1Cc1ccccc1)N/N=C/c1ccco1	CYP2C19 inh 56, Cav32 inh -4
FC(F)(F)c1cnc(Sc2nnc(-c3cccs3)n2CC2CCCO2)c(Cl)c1 (stereo not drawn)	CYP2C19 inh 89
O=C(c1cccnc1)N1CCN(C(=O)c2ccco2)CC1	none (no result: CYP2C19 inh, CYP2C9 inhib, CYP2C9 act, CYP2C19 act)
COC(=O)c1[nH]c2ccc(C)cc2c1NC(=O)CN1CCN(c2ccc(F)cc2)CC1	none
O=S(=O)(NC1CCc2ccccc21)c1ccc(S(=O)(=O)N2CCCC2)cc1 (stereo not drawn)	none
Cc1cc2cc(CNC(=O)c3ccc(S(=O)(=O)N4CCCCC4)cc3)ccc2[nH]1	CYP2C9 inhib 79
CCOc1cc(S(=O)(=O)n2nc(C)cc2C)ccc1F	CYP2C19 inh 73
CC1C(=O)CC(c2ccccc2)NC1c1ccccc1 (stereo not drawn)	CYP2C19 inh 82
O=C(CSc1nnc2sc3ccccc3n12)N1CCN(c2ccccc2)CC1	CYP2C9 act 2.8
CC(C)NS(=O)(=O)c1ccc(OCC(=O)NCc2ccc3c(c2)OCO3)c(Cl)c1	CYP2C19 inh 97.4, CYP2C9 inhib 93.6
O=C(O)CNC(=O)C1COc2ccccc2O1 (stereo not drawn)	none
CC1=CC(C)(C)N=C(Nc2ccc(C)cc2)S1	CYP2C19 inh 76
CCOC(=O)c1c(CC(C)C)csc1NC(=O)C(C)C	none
O=C1C=C(O)c2cccc(O)c2C1=O	none (no result: CYP2C19 inh, CYP2C9 inhib, CYP2C9 act, CYP2C19 act)
Cc1ccccc1NC(=O)CSc1[nH]c(=O)cc(C)c1C#N	CYP2C19 inh 62.9, CYP2C9 inhib 80.6 (no result: Cav32 inh)
CCCNS(=O)(=O)c1cccc2cccnc12	none
Cc1ccc(C)c(-n2nnnc2SCC(=O)Nc2cccc(-c3nnc4n3CCCCC4)c2)c1	none
CCN(CC)S(=O)(=O)c1cc(NC(=O)COC(=O)CCc2nc3ccccc3s2)ccc1C	Cav32 inh -4.8
CCN(CC)c1cc(Oc2ccccc2)ncn1	CYP2C19 inh 80
Cc1cc(C)c(S(=O)(=O)c2ccccc2C)c(OCC(C)(C)C)n1	none
C#CCn1c(S(=O)(=O)Cc2ccc(F)cc2)nc(-c2ccccc2)c1-c1ccccc1	CYP2C19 inh 98, CYP2C9 inhib 92, Cav32 inh -3.8
Cc1cc(C)nc(N2CCCC(C(=O)NCCc3ccccc3F)C2)n1 (stereo not drawn)	none
CCCn1c(C)cc(=O)c2cc(NC(=O)c3ccccn3)ccc21	none
COCc1cc(=O)[nH]c(Nc2nc3ccc(C)cc3o2)n1	none
O=C(CSc1nnc(-c2cccs2)n1-c1cccc(Cl)c1)c1cccc2c1OCCO2	CYP2C19 inh 72, CYP2C9 inhib 85
CC(C)c1[nH]c(=O)c(C#N)c2c1CSC(C)(C)C2	CYP2C19 inh 71.2
CCCOC(=O)C1=C(C)NC2=C(C(=O)CCC2)C1c1ccc(N(C)C)cc1 (stereo not drawn)	CYP2C9 inhib 56
O=C1c2ccccc2C(=O)N1CCc1csc(-c2ccc(F)cc2)n1	CYP2C19 inh 99.7 (no result: Cav32 inh)
CCN(CC)CCNC(=O)C(C)c1nn(CC)c(=O)c2ccccc12 (stereo not drawn)	none (no result: CYP2C19 inh, CYP2C9 inhib, CYP2C9 act, CYP2C19 act)
CC(C)CCn1c(SCc2ccc(Cl)cc2)nc2c1c(=O)[nH]c(=O)n2C	CYP2C19 inh 51, CYP2C9 inhib 79
COc1ccc(C(=O)NC2CCN(C(=S)Nc3cccc(C)c3)CC2)cc1	none
Fc1cccc(Cl)c1CSc1nnnn1-c1ccc2c(c1)OCO2	CYP2C19 inh 92
O=C1c2ccccc2C(Nc2cccnc2)N1Cc1ccccc1 (stereo not drawn)	none
CC(C)(CN=C1NS(=O)(=O)c2ccccc21)CNC(=O)CN1C(=O)c2ccccc2C1=O	none
